# Results from the supplement of paper PMC10849652.
# The full data set covers some 7,900 targets. This sample favours those with a hit. About 0.6% of all pairs of compound and target were hits. A number with no mark means an inactive call.
# Tests used:
# Experiment in all cases: log2 fold change, soluble protein after heating vs DMSO (PISA); higher = thermal stabilisation; K562 cells, 10 uM, 30 min; active = over 0.2 and 3.5 SD of the protein, either way, in both replicates (recomputed)
# bafetinib = compound: Cc1ccc(NC(=O)c2ccc(CN3CC[C@H](N(C)C)C3)c(C(F)(F)F)c2)cc1Nc1nccc(-c2cncnc2)n1 [bafetinib]
# Outline: (§1)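 Quantification of soluble protein used TMTpro 16plex LC-MS/MS, with channel sums equalised. Samples were the supernatant after 21,000xg for 90 min of pooled aliquots from K562 cells (2×10^6 cells/mL) treated with 10 μM compound for 30 min, heated for 3 min over 48°C-58°C, and extracted in PBS with 0.5% NP-40 at 4°C. Values, from duplicates, describe thermal stability against control samples on a log2 fold-change scale.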
# [1] = compound: Cc1cccc(CC(=O)N2CCc3c2ccc(-c2cn(C)c4ncnc(N)c24)c3F)n1
# Outline: as §1
# nilotinib = compound: Cc1cn(-c2cc(NC(=O)c3ccc(C)c(Nc4nccc(-c5cccnc5)n4)c3)cc(C(F)(F)F)c2)cn1 [nilotinib]
# Outline: as §1
# [2] = compound: Cc1nc(Nc2n[nH]c3c2CN(C(=O)N[C@H](CN(C)C)c2ccccc2)C3(C)C)c2sccc2n1
# Outline: as §1
# dasatinib = compound: Cc1nc(Nc2ncc(C(=O)Nc3c(C)cccc3Cl)s2)cc(N2CCN(CCO)CC2)n1 [dasatinib]
# Outline: as §1
# [3] = compound: Cc1ncc(-c2ccnc(Nc3ccc(S(C)(=O)=O)cc3)n2)n1C(C)C
# Outline: as §1
# [4] = compound: Cn1cc(-c2ccc3c(c2)CCN3C(=O)Cc2cccc(C(F)(F)F)c2)c2c(N)ncnc21
# Outline: as §1
# [5] = compound: Cn1cc(-c2ccc3nnc(C(F)(F)c4ccc5ncccc5c4)n3n2)cn1
# Outline: as §1
# tipifarnib = compound: Cn1cncc1[C@@](N)(c1ccc(Cl)cc1)c1ccc2c(c1)c(-c1cccc(Cl)c1)cc(=O)n2C [tipifarnib]
# Outline: as §1
# mubritinib = compound: FC(F)(F)c1ccc(/C=C/c2nc(COc3ccc(CCCCn4ccnn4)cc3)co2)cc1 [mubritinib]
# Outline: as §1
# Chain of UniProt Q96D46 (Q96D46 whole entry, looked up): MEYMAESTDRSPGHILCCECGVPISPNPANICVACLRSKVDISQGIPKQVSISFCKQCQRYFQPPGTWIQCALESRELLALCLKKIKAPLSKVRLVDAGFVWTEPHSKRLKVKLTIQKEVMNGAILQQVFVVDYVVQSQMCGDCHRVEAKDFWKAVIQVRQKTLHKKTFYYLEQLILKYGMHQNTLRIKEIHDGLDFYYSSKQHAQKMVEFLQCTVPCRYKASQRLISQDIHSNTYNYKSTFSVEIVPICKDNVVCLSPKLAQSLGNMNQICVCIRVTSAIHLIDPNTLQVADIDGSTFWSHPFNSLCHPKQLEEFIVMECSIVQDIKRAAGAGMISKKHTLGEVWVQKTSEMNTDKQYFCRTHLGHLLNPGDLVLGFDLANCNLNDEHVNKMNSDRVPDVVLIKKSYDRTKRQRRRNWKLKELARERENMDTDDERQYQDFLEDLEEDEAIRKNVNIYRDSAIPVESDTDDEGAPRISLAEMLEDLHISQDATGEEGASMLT
# Chain of UniProt Q9BZQ8 (Q9BZQ8 whole entry, looked up): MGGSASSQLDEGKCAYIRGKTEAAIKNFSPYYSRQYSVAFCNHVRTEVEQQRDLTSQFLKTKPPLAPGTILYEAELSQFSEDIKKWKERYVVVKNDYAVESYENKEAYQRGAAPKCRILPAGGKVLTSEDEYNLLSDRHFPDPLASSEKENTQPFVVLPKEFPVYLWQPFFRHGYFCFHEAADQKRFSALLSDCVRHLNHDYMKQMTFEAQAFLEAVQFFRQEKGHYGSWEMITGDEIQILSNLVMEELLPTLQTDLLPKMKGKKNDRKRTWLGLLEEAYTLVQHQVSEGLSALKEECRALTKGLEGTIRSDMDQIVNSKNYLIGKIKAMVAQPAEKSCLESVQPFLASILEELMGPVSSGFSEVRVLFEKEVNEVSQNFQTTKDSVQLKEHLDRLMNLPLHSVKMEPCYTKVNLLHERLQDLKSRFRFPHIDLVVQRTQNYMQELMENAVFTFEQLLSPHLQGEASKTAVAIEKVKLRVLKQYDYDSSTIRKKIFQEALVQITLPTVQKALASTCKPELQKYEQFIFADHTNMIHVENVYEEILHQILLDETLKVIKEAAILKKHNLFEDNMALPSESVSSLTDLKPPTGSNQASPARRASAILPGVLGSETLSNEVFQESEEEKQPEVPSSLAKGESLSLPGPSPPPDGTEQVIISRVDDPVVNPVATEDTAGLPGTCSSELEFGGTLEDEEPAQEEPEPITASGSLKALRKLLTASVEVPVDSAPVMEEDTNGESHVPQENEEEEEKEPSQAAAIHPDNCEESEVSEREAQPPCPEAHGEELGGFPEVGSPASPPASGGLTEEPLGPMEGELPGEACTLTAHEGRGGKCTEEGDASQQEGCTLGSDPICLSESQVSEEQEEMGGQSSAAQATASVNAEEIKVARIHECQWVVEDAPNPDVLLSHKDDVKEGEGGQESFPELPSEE
# Chain of UniProt Q9UH92 (Q9UH92 whole entry, looked up): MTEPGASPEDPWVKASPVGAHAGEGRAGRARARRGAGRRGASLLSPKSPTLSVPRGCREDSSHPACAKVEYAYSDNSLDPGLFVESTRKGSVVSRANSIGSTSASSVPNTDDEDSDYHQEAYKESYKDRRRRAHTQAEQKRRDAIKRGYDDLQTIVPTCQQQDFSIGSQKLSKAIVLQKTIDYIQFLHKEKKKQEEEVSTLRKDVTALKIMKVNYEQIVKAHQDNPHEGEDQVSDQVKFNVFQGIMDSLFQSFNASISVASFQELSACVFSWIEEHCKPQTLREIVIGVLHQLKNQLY
# Chain of UniProt Q92692 (Q92692 whole entry, looked up): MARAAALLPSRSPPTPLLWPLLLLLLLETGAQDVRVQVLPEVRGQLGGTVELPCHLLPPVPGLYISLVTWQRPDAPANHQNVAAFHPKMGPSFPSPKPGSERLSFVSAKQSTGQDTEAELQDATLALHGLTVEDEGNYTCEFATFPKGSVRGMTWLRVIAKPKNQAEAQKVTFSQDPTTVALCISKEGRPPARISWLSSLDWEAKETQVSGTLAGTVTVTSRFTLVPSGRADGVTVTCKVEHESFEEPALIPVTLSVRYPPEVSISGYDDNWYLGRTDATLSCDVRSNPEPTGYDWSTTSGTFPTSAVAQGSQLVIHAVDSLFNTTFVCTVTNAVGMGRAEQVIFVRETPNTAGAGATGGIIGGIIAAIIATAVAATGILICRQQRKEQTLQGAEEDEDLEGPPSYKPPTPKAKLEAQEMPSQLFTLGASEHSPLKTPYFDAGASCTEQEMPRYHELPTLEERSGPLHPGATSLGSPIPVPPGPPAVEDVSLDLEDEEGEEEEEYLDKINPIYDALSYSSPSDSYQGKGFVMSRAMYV
# Chain of UniProt P17568 (P17568 whole entry, looked up): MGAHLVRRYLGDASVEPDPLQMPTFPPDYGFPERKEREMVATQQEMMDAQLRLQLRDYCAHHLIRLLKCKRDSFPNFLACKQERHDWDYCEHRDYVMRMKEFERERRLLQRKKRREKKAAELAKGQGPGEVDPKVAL
# Chain of UniProt O95182 (O95182 whole entry, looked up): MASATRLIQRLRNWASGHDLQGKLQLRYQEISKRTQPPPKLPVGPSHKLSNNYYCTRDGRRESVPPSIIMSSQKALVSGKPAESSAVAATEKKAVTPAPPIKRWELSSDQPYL
# Chain of UniProt Q86WQ0 (Q86WQ0 whole entry, looked up): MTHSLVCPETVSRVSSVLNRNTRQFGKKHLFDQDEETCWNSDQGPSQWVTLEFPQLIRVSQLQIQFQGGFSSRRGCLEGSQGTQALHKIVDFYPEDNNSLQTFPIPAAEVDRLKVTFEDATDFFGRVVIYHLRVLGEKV
# Chain of UniProt Q9UK23 (Q9UK23 whole entry, looked up): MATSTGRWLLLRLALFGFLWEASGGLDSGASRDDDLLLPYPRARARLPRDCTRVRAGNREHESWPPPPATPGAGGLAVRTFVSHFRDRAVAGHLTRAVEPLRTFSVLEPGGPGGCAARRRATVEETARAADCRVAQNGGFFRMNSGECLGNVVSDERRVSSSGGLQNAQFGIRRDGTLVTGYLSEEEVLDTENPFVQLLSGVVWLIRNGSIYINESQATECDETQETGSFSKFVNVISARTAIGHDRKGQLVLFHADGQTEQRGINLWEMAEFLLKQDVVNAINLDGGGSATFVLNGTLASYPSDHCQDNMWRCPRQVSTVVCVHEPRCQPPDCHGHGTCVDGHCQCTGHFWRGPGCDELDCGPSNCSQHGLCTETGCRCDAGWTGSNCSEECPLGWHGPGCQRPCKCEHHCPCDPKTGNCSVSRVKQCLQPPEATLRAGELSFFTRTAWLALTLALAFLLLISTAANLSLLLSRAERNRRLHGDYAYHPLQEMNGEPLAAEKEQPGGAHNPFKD
# Chain of UniProt Q8IXH7 (Q8IXH7 whole entry, looked up): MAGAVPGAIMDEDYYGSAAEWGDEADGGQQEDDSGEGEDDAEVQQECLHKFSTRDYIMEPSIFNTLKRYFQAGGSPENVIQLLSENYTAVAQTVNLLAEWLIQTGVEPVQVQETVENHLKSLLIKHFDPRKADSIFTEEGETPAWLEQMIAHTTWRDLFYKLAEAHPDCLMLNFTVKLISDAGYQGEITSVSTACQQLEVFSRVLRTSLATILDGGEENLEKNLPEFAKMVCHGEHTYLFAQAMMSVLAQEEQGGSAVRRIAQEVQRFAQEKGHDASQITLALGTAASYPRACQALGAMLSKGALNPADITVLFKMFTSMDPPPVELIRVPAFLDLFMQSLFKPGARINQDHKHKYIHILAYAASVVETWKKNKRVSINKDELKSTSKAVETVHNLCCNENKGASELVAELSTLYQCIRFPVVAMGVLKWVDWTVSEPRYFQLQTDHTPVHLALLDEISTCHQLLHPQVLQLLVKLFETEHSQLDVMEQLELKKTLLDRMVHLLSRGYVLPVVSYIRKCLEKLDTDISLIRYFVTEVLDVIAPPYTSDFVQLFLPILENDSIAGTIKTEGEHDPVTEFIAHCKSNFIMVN
# Chain of UniProt Q6N063 (Q6N063 whole entry, looked up): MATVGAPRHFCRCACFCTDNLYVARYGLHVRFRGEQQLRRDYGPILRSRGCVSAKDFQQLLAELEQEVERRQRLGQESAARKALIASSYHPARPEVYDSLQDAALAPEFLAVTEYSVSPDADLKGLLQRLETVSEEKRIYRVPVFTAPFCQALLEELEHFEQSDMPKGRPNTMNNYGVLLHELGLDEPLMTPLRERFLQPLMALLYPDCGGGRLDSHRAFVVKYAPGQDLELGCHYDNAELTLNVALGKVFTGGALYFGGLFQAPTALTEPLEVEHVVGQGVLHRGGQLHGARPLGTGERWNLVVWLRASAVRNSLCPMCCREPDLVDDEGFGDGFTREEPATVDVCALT
# Chain of UniProt Q5TFE4 (Q5TFE4 whole entry, looked up): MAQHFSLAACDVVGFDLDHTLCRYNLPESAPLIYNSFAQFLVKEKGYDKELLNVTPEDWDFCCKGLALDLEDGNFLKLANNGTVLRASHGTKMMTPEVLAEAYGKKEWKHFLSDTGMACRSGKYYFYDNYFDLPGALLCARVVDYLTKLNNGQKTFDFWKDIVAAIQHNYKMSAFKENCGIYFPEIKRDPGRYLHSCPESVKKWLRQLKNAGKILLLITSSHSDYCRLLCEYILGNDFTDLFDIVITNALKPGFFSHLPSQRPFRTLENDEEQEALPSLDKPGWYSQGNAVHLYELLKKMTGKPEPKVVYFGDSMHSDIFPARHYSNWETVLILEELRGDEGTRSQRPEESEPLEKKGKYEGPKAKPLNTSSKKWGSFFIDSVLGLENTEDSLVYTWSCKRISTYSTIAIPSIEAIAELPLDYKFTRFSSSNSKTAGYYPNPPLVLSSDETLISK
# Chain of UniProt Q9HAN9 (Q9HAN9 whole entry, looked up): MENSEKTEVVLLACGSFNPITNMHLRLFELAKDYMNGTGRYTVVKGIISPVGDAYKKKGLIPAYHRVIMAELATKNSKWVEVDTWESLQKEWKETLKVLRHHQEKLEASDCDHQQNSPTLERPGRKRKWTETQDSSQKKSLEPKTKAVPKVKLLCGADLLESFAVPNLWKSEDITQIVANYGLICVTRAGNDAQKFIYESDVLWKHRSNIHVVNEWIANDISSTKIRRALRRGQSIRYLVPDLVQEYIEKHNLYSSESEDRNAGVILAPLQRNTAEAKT
Target,log2 fold change (bafetinib),log2 fold change [1],log2 fold change (nilotinib),log2 fold change [2],log2 fold change (dasatinib),log2 fold change [3],log2 fold change [4],log2 fold change [5],log2 fold change (tipifarnib),log2 fold change (mubritinib)
NDUFS8 (UniProt O00217),-0.055,0.047,-0.036,-0.002,-0.1,-0.047,0.1,0.055,-0.053,0.111
MRPS27 isoform 2 (UniProt Q92552),0.181,0.099,-0.083,0.021,-0.104,-0.049,0.022,0.033,-0.112,0.119
MINK1 (UniProt Q8N4C8),-0.031,-0.04,-0.025,-0.062,-0.222 (active),-0.09,0.02,-0.042,0.018,0.014
MORF4L2 (UniProt Q15014),0.026,-0.055,0.009,0.01,0.045,-0.005,-0.087,-0.131,0.059,-0.076
OXSM (UniProt Q9NWU1),-0.063,-0.034,0.029,-0.002,0.031,-0.015,0.029,0.021,-0.009,0.023
NGLY1 (UniProt Q96IV0),0.039,0.055,-0.068,-0.038,-0.064,0.021,-0.009,-0.034,-0.067,-0.062
NIBAN1 (UniProt Q9BZQ8),-0.013,0.121,-0.041,-0.383 (active),-0.14,-0.057,0.001,-0.035,-0.04,0.013
PACS1 (UniProt Q6VY07),0.008,0.02,0.051,0.038,0.018,-0.018,-0.006,-0.098,-0.002,-0.021
NMNAT1 (UniProt Q9HAN9),0.052,-0.034,-0.073,0.023,0.159,-0.047,-0.143,-0.21,0.118,-0.047
NUP107 (UniProt P57740),-0.013,0.716 (active),-0.027,-0.012,-0.12,-0.145,-0.077,-0.008,-0.026,-0.036
NDUFA7 (UniProt O95182),-0.056,0.124,0.016,-0.025,-0.145,-0.059,-0.005,-0.061,0.002,0.247 (active)
MKNK1 (UniProt Q9BUB5),0.088,0.057,0,0.059,-0.115,-0.04,0.117,-0.183,-0.101,0.03
OGFOD2 (UniProt Q6N063),0.009,0.171,0.004,-0.007,-0.04,-0.023,-0.011,0.132,,0.092
OXA1L (UniProt Q15070),-0.152,-0.032,0.013,-0.019,-0.01,-0.029,0.013,0.038,0.004,0.003
MRPS10 (UniProt P82664),0.057,0.119,-0.097,0.006,-0.005,-0.046,0.002,-0.096,-0.104,0.1
NOL11 (UniProt Q9H8H0),-0.042,0.017,-0.016,0.017,0.017,0.11,-0.006,0.001,0.036,-0.012
NAP1L1 (UniProt B7Z9C2),-0.11,-0.249,-0.011,-0.002,-0.347,-0.043,,,,0.049
NT5DC1 (UniProt Q5TFE4),0.043,0.004,0.099,0.069,0.033,-0.016,0.045,0.069,-0.043,0.001
NCL (UniProt P19338),0.272,0,-0.033,0.026,0.209,0.051,-0.445,-0.237,0.225,-0.325
NASP (UniProt P49321),-0.036,0.011,-0.013,-0.032,-0.027,0,-0.02,0.009,-0.026,0.026
NDUFB7 (UniProt P17568),0,0.164,-0.029,0.057,0.022,-0.053,0.043,0.01,-0.029,-0.007
NELFCD (UniProt Q8IXH7),0.116,-0.111,-0.233,-0.003,-0.158,0.064,0.061,,0.035,
MLX (UniProt Q9UH92),-0.022,0.094,-0.11,-0.01,0.008,-0.11,-0.054,-0.097,-0.122,-0.061
NIPSNAP3B (UniProt Q9BS92),-0.085,-0.054,-0.029,0.01,-0.044,0.013,0.109,,-0.018,0.083
NNMT (UniProt P40261),-0.038,0.068,0.015,0.005,0.037,-0.021,0.052,,-0.002,0.094
NR2C2AP isoform 2 (UniProt Q86WQ0),0.037,0.03,-0.072,0.003,-0.095,-0.008,0.028,-0.016,0.007,0.072
NDFIP1 (UniProt Q9BT67),-0.137,-0.08,-0.214,0.354,0.039,0.225,-0.038,-0.072,,-0.024
NAGPA (UniProt Q9UK23),-0.076,-0.142,-0.082,0,0.053,0.014,0.023,,0.245,-0.091
NMD3 (UniProt Q96D46),0.071,0.03,0.025,0.316 (active),0.014,0.123,0.083,0.028,-0.107,0.083
NECTIN2 isoform 2 (UniProt Q92692),-0.64,0.145,0.129,-0.016,0.001,0.006,,-0.129,,-0.049
